Compound activity as filed in PubChem.
Sfp PPTase inh – Sfp phosphopantetheinyl transferase inhibition | 3.5% of 310,000 active | Q9F4F7 | Biochemical Sfp PPTase activity, qHTS | Potency, µM, for inactives: largest response in the series, negative = inhibition, hits mostly inhibitors;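 note: the enzyme is Sfp with the accession as filed and its product quenches rhodamine fluorescence; 0% = enzyme reaction without inhibitor and -100% = no enzyme wells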
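Reaction rates are the 30-min fluorescence difference (ex 525, em 598 nm) in wells containing 15 nM Sfp, 5 uM rhodamine-CoA and 12.5 uM BHQ-2-YbbR at pH 7.6 with 10 mM MgCl2.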
TDP1 inh – blocks human tyrosyl-DNA phosphodiesterase 1; Q9NUW8; recombinant TDP1, AlphaScreen DNA substrate cleavage; Potency, µM (doses to about 130 µM), for the others: top-dose activity change, negative = inhibition, most hits filed as inhibitors; 0.28% of 350,000 active; note: % is set by controls: 0 for no effect and ±100 for the full control effect; nearly all actives have a fitted effect of over 40% in size
Target sequence (Q9NUW8 whole entry, looked up): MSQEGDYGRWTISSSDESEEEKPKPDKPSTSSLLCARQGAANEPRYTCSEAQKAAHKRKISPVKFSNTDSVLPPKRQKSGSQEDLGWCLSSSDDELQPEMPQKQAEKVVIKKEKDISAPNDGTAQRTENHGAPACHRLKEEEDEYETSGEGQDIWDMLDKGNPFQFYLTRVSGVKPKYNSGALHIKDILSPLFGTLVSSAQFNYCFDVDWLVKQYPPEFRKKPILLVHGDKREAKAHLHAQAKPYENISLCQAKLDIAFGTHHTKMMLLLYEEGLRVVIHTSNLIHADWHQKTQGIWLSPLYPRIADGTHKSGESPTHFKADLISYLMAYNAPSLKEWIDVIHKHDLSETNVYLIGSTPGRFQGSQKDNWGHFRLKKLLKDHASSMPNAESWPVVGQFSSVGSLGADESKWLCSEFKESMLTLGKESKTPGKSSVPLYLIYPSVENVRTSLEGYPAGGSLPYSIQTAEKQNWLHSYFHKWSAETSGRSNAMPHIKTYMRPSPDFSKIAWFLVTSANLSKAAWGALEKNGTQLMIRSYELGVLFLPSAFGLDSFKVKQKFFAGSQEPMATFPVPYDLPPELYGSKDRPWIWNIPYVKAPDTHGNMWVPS
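Signal: AlphaScreen proximity between streptavidin donor and anti-FITC acceptor beads on intact substrate. Reaction: Tdp1 1 nM, substrate 15 nM final, 5 min RT after 15 min compound preincubation.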
JMJD2A Tudor inh – JMJD2A Tudor domain (human) inhibition. O75164. AlphaScreen JMJD2A-Tudor / H3K4me3 peptide binding. Potency, µM (doses to about 114 µM), for the others: at the highest dose activity change, negative = inhibition, most hits filed as inhibitors. 4.4% of 390,000 active. AID 504339; note: % is set by controls: 0 for no effect and ±100 for the full control effect; nearly all actives have a fitted effect of over 50% in size
G9a inh – inhibitors of human histone lysine methyltransferase G9a; Q96KQ7; G9a H3K9 monomethylation, AlphaScreen, 2 h; Potency, µM (series often up to 102 µM), inactives show at the top dose activity, negative = inhibition, usual class: inhibitors; 8.8% of 350,000 active; note: % is set by controls: 0 for no effect and ±100 for the full control effect; nearly all actives have a fitted effect of over 75% in size
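Methyltransferase reactions run at room temperature for 2 h (20 nM enzyme, 500 nM biotin-H3K9 peptide, 20 uM SAM) after a 15 min compound preincubation; product detected by AlphaScreen beads and anti-H3K9me1 antibody.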
HP1b chromo inh – inhibitors of HP1-beta chromodomain binding to methylated histone tails; P83916; AlphaScreen HP1-beta / biotin-H3K9me3 peptide binding; Potency, µM (top dose mostly 114 µM), without a hit: top-dose activity change, negative = inhibition, most hits filed as inhibitors; 0.56% of 390,000 active; note: nearly all actives have a fitted effect of over 70% in size
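HP1-beta protein (50 nM final) preincubated 30 min at room temperature with biotinylated H3(1-18)K9me3 peptide (50 nM) in PBS pH 7.4, 0.01% Tween-20, then compound added for 30 min. AlphaScreen streptavidin donor/nickel chelate acceptor beads (10 ug/mL final), 30 min dark, luminescence read.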
BAZ2B inh – blocks human BAZ2B; AlphaScreen BAZ2B-H3K14Ac peptide displacement; 4.4% of 360,000 active; AID 504333; Potency, µM (doses to about 114 µM), without a hit: at the top dose activity change, negative = inhibition, usual class: inhibitors; Q9UIF8; note: % is set by controls: 0 for no effect and ±100 for the full control effect; nearly all actives have a fitted effect of over 60% in size
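Protein-peptide AlphaScreen: BAZ2B 50 nM, b-H3K14Ac 50 nM, 1x PBS pH 7.4 + 0.01% Tween-20. Preincubation 30 min RT; cpd 30 min RT (top 110 uM); beads 20 min RT, light-protected.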
* marks the source's active call; other numbers are inactive results; ? = inconclusive; / = no result given; ! = repeats disagree; [ ] = remark or other dose. A selection: hits, their analogues and other compounds. The true share with any hit is near 12%. Calls come from the whole dose curve; as a rule, active = well fitted curve in the direction sought with a large enough effect; inconclusive = small, poorly fitted or top-dose-only effect, or another doubt; inactive = no such curve, though single readings can be large; an effect the other way counts as inactive or inconclusive. Potency is the fitted concentration of half-maximal effect.

SMILES | Sfp PPTase inh | TDP1 inh | JMJD2A Tudor inh | G9a inh | HP1b chromo inh | BAZ2B inh
C=C(C)Cn1c(C)cc(C)c(S(=O)(=O)c2cccc(C)c2)c1=O | -10% | -5% | -6% | 317% | 6% | 43%
CCOC(=O)C1=C(C)N=c2s/c(=C/c3ccco3)c(=O)n2C1c1cccc(OC)c1 (stereo not given) | 40µM* | -6% | ? | 16µM* | ? | 10µM*
COc1cc(CN2CCC(C(=O)NCCC(C)C)CC2)ccc1OCc1ccccc1 | 10% | / | 28µM* | 50µM* | ? | -37%
Cc1ccc(CCNC(=O)CS(=O)Cc2nc(-c3ccccc3Cl)oc2C)cc1 (stereo not given) | -17% | 5% | 2% | 50µM* | 69% | -27%
CC(=O)Nc1ccc(NC(=O)c2cc([N+](=O)[O-])cc([N+](=O)[O-])c2)cc1 | -8% | 4% | -29% | 50µM* | 27% | ?
CC(C)CN1CCCC2(CCN(S(=O)(=O)c3ccccc3)CC2)C1 | 14% | / | / | 8%[12.7 µM] | / | /
CC1(C)Cc2c(sc3c2c(=N)n(Cc2ccco2)c(=O)n3Cc2ccccc2)CO1 | -13% | 5% | -8%[11.4 µM] | ? | -7% | 79µM*
C=C(C)C(=O)Nc1ccc(OC(F)(F)C(F)F)c(NC(=O)C(=C)C)c1 | 2% | 13µM* | 79µM* | / | 56µM* | 45µM*
COCCNC(=O)CCC1CCN(Cc2cccc(-c3ccc(C)o3)c2)CC1 | -8% | / | -23% | 22µM* | 22% | -10%
COc1cc(/C=C2/C(=O)NN(c3ccc(F)cc3)C2=O)cc(Cl)c1O | 45µM* | / | 32µM* | 28µM* | ? | 32µM*
COC(=O)c1c(NC(=S)NNC(=O)c2ccc(Cl)s2)sc(C(=O)N(C)C)c1C | 4% | 7% | -19% | 28µM* | -6% | -17%
CCN(CC)S(=O)(=O)c1ccc(S(=O)(=O)N2CCCC(C(=O)NC3CC3)C2)cc1 (stereo not given) | 11% | / | -2% | 22% | 13% | 2%
COc1ccccc1CN1CCC2(CC1)CCN(S(C)(=O)=O)CC2 | 16% | / | / | -2%[12.7 µM] | / | /
CCc1nn(CC(=O)NCCCN2CCOCC2)c(=O)c2cc3cc(F)ccc3n12 | 4% | 1% | -1% | 50µM* | 66% | -11%[57.1 µM]
CC1CN(S(=O)(=O)c2cccc(C(=O)Nc3ccccc3N3CCCC3)c2)CC(C)O1 (stereo not given) | / | -6% | ? | 50µM* | -18% | -33%
COc1ccc(NC(C)c2ccccc2)cc1 (stereo not given) | 4% | 4% | 50µM* | 13µM* | ? | 40µM*
CCc1ccc(CN(Cc2ccco2)C(=O)c2ccc(OC)cc2)cc1 | / | 7% | -10% | 11%[59 µM] | 79% | 32%
CC(C)(CC(=O)O)CC(=O)N1CCN(c2cc(C(F)(F)F)nc3ccccc23)CC1 | 3% | / | -6% | -1%[12.7 µM] | 32% | -4%
COc1cccc(NC(=O)CN(C)C(=O)c2ccc3c(c2)CC(c2ccccc2)OC3=O)c1 (stereo not given) | / | 0%[56.1 µM] | 89µM* | 18%[2.33 µM] | -4% | ?
O=C(Cn1cc(SCc2c(F)cccc2Cl)c2ccccc21)N1CCCCCC1 | / | -3% | -5% | 4%[59 µM] | 85% | -19%
O=C(c1cnccn1)N1CCC[C@@]2(CCN(Cc3cc(C(F)(F)F)cc(C(F)(F)F)c3)C2)C1 | -26% | / | / | -2%[12.7 µM] | / | /
Cc1cc(/C=N/n2cnnc2)c(C)n1-c1ccc(OCc2ccc(Cl)cc2)cc1 | 45µM* | 15% | 45µM* | 40µM* | ? | 79µM*
C=CCSC1=Nc2cc(OC)c(OC)cc2C2=NC(=O)CN12 | -10% | 3% | -16% | 50µM* | 28% | -19%
COc1cccc(NC(=O)CSc2nc(C)c(Cc3ccccc3)c(=O)[nH]2)c1 | / | 5% | -15% | -2%[59 µM] | 11% | -2%
CN(C)c1ccc(NC(=O)Nc2csc3ccccc23)cc1 | 19% | 12% | ? | 8.9µM* | -8% | 35µM*
SMILES | Sfp PPTase inh | TDP1 inh | JMJD2A Tudor inh | G9a inh | HP1b chromo inh | BAZ2B inh
O=C(NN=C1c2ccccc2-c2ccccc21)c1ccccn1 | ? | 2% | ? | 4% | 11% | 50µM*
CC(CN1CCOCC1)OC(=O)c1ccccc1Br (stereo not given) | 11% | 0% | -28% | -44%[12.7 µM] | 42% | -24%
CCCN1CNc2c(c(=O)[nH]c(=S)n2CCc2cccs2)C1 | / | -2% | -5% | / | 29% | /
O=C(/C=C/c1ccccc1)Nc1cccnc1Oc1ccccc1F | 23% | 4% | -5% | 6% | 14% | -17%
O=C1Cc2ccccc2C(=O)N1c1ccccc1 | 9% | 14% | -7% | 14%[59 µM] | 0% | -2%
CCc1nnc(NC(=O)c2ccc3ccccc3n2)s1 | ? | 11% | -8% | 50µM* | -11% | 2%
S=c1[nH]nc(-c2cccc3ccccc23)n1-c1cccnc1 | -17% | / | 20µM* | -127%[59 µM] | 11% | -5%
COc1ccc(/C=C/C(=O)NC(=S)Nc2ccc(S(=O)(=O)Nc3cc(C)on3)cc2)cc1 | -1% | 10% | -28% | 40µM* | -7% | -25%
Cc1cccc(CCNC(=O)CC2C(=O)NCCN2Cc2ccccc2C)n1 (stereo not given) | 1% | 4% | -13% | 50µM* | 43% | 8%
COc1cccc(CC(=O)Nc2ccc3c(c2)OC2(CCCC2)O3)c1 | / | 4% | ? | -4%[12.7 µM] | -3% | ?
CCOc1ccc(C(=S)N2CCCC2)cc1OC | 14% | 0% | -6% | 8%[59 µM] | 22% | -4%
Nc1cc(N)nc(SCC(=O)c2ccc3c(c2)NC(=O)CO3)n1 | -48% | 2% | 11% | 35µM* | 6% | -10%
CCOc1ccc(-n2c(=S)sc3c(=O)[nH]c(SCC(=O)C(C)(C)C)nc32)cc1 | -29% | 5% | ? | -39% | 6% | -22%
CC1=NN(c2cccc(Cl)c2)C(=O)C1 | 5% | 9% | -24% | 3%[59 µM] | 10% | ?
O=C(NC(=S)NCc1ccco1)c1cccc(Cl)c1 | -3% | 9% | / | 71µM* | / | ?
